# Results reported in PubChem BioAssay (Tox21).
# Several values for one entry are separate records, joined by “and”; a condition that tells them apart may be missing. Identical values can stand only once. Results filed as inconclusive are left out. Entries that show only a call come without a potency. Some structures have more than one record in an assay (separate samples or runs), and their calls can disagree. Activity calls are given as the source filed them. Unless noted, calls follow the shape of the dose curve; as a rule, active = well fitted curve in the direction sought with a large enough effect in the repeat runs; inconclusive = weak or mixed curves; inactive = no such curve, though single readings can be large; an effect the other way counts as inactive or inconclusive. Starred links: 1 amine or outer side, 2 acyl side, 3 side chain; linkers in the order of their positions; H or OH if unused. Positions of bridges follow the written chain, without caps; N, C: chain ends. Non-standard residues stand in square brackets, D forms with d. Residues, ends and D or L forms follow the SMILES beside them. Chains are numbered I, II in the order given. Actinocin(9to1) = Cc1c2oc3c(C)ccc(C(=O)[*:1])c3nc-2c(C(=O)[*:2])c(N)c1=O; NMeV = CN[C@H](C(=O)O)C(C)C; Sar = CNCC(=O)O
# How the values were obtained:
# [1] = qHTS assay to identify small molecule antagonists of the glucocorticoid receptor (GR) signaling pathway - cell viability counter screen (AID 720693); also: nearly all actives have a fitted effect of over 55% in size; also: potency is read from the fitted curve at half-maximal effect
# [2] = qHTS assay for identifying genotoxic compounds that show differential cytotoxicity against isogenic chicken DT40 cell lines with known DNA damage response pathways - wild type cell line (AID 743012); also: nearly all actives have a fitted effect of over 60% in size; also: potency is read from the fitted curve at half-maximal effect
# In short: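 CellTiter-Glo luminescence readout of viability in wild type DT40 cells after 40 h compound exposure at 37 C/5% CO2; 300 cells/well; reagent incubated 30 min at room temperature before reading.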
# [3] = qHTS assay for identifying genotoxic compounds that show differential cytotoxicity against isogenic chicken DT40 cell lines with known DNA damage response pathways - Rev3 mutant cell line (AID 743014); also: nearly all actives have a fitted effect of over 55% in size; also: potency is read from the fitted curve at half-maximal effect
# [4] = qHTS assay for identifying genotoxic compounds that show differential cytotoxicity against isogenic chicken DT40 cell lines with known DNA damage response pathways - Rad54/Ku70 mutant cell line (AID 743015); also: nearly all actives have a fitted effect of over 60% in size; also: potency is read from the fitted curve at half-maximal effect
# [5] = qHTS assay to identify small molecule antagonists of the androgen receptor (AR) signaling pathway - cell viability counter screen (AID 743033; also: nearly all actives have a fitted effect of over 45% in size; also: potency is read from the fitted curve at half-maximal effect)
# [6] = molecular target: Androgen receptor (Homo sapiens) (UniProt P10275); test: qHTS assay to identify small molecule antagonists of the androgen receptor (AR) signaling pathway (AID 743035; active = well fitted inhibition curve with a large enough effect in the signal ratio in the repeat runs, not every such curve was filed as active; the % refers to the signal ratio; also: potency is read from the fitted curve at half-maximal effect)
# In short: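 AR-bla HEK293 reporter cells; 4 h settle at 37C/5% CO2; compound + R1881 agonist, 16 h at 37C; LiveBLAzer B/G FRET substrate 2 h RT; fluorescence intensity read. qHTS format.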
# [7] = molecular target: Androgen receptor (Homo sapiens) (UniProt P10275); test: qHTS assay to identify small molecule agonists of the androgen receptor (AR) signaling pathway (AID 743036; active = well fitted activation curve with a large enough effect in the signal ratio in the repeat runs, with a control signal flat, not every such curve was filed as active; the % refers to the signal ratio; also: potency is read from the fitted curve at half-maximal effect)
# In short: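 Screening used 2,000 AR-bla HEK293 cells per well, treated 16 h at 37C with test compounds in DMSO alongside positive and DMSO-only controls; beta-lactamase activity was then read by LiveBLAzer B/G FRET fluorescence after 2 h at room temperature.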
# [8] = molecular target: Androgen receptor (Homo sapiens) (UniProt P10275); test: qHTS assay to identify small molecule agonists of the androgen receptor (AR) signaling pathway using the MDA cell line (AID 743040; also: nearly all actives have a fitted effect of over 20% in size)
# In short: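 Luciferase read-out, ONE-Glo, 30 min RT. Cells: MDA-kb2 AR-luc, MMTV promoter with AR and GR response elements. Compound exposure 16 h, 37C, 0% CO2, after 5 h pre-incubation. qHTS agonist mode.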
# [9] = molecular target: Androgen receptor (Homo sapiens) (UniProt P10275); test: qHTS assay to identify small molecule antagonists of the androgen receptor (AR) signaling pathway using the MDA cell line (AID 743042; also: nearly all actives have a fitted effect of over 55% in size; also: potency is read from the fitted curve at half-maximal effect)
# In short: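 MDA-kb2 breast carcinoma cells carrying MMTV-luciferase (AR/GR responsive) were co-treated with compounds and the agonist R1881 for 16 h at 37C. Inhibition read as ONE-Glo luminescence; CellTiter-Fluor fluorescence measured in parallel for cytotoxicity.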
# [10] = qHTS assay to identify small molecule antagonists of the androgen receptor (AR) signaling pathway using the MDA cell line - cell viability counter screen (AID 743041; also: nearly all actives have a fitted effect of over 45% in size; also: potency is read from the fitted curve at half-maximal effect)
# In short: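 Cytotoxicity counter screen: MDA-kb2 AR-luc cells, compound + R1881, 16 h, 37C, 0% CO2; CellTiter-Fluor added at 15.5 h, fluorescence read after 30 min.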
# Androgen receptor (Homo sapiens), sequence (P10275 whole entry, looked up): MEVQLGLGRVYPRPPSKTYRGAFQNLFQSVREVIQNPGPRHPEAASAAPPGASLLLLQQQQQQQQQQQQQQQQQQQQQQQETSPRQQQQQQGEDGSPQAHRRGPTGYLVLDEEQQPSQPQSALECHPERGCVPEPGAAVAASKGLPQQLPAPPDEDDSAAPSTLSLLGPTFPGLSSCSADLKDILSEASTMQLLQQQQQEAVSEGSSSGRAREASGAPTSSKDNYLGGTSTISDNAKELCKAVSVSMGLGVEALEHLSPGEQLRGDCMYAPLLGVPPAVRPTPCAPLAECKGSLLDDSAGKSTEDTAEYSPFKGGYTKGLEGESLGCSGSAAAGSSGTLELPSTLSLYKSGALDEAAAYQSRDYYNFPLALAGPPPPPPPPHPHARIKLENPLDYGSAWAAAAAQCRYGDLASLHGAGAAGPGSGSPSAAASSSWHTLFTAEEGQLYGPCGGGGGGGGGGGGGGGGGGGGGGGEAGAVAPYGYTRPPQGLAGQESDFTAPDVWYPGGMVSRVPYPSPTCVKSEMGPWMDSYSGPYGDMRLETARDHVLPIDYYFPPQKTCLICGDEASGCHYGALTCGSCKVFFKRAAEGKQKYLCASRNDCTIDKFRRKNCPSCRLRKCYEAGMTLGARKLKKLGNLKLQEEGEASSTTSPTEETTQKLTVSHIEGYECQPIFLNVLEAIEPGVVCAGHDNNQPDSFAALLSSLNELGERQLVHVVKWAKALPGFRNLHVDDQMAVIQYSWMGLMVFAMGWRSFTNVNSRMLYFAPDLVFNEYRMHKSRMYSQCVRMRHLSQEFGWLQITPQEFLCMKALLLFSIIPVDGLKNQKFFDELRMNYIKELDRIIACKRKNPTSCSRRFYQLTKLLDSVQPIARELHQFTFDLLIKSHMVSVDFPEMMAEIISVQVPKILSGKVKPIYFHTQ
SMILES,Potency [1],Potency [2],Potency [3],Potency [4],Potency [5],Potency [6],Potency [7],outcome [8],Potency [9],Potency [10]
CCC(C)(Oc1ccc(C2(c3ccc(OC(C)(CC)C(=O)O)cc3)CCCCC2)cc1)C(=O)O (configuration not stated),inactive,inactive,inactive,inactive,inactive,inactive,inactive,inactive,inactive,–
COc1ccc(CCN(C)CCCC(C#N)(c2ccc(OC)c(OC)c2)C(C)C)cc1OC (configuration not stated),inactive,13.3 µM (active) and 54.4 µM (active),23.7 µM (active) and 27.3 µM (active),29.8 µM (active) and 61 µM (active),–,–,–,–,–,–
CC1COc2c(N3CCN(C)CC3)c(F)cc3c(=O)c(C(=O)O)cn1c23 (configuration not stated),inactive,inactive,inactive,inactive,inactive,–,–,–,–,–
CCCCC(CC)COC(=O)CC(C(=O)OCC(CC)CCCC)S(=O)(=O)O (configuration not stated),inactive,inactive,inactive,inactive and 43.3 µM (active),inactive,–,–,–,–,–
COC(=O)c1cccc(C(=O)OC)c1,inactive,inactive,inactive,inactive,inactive,inactive,inactive,inactive,inactive,–
OCCOCCN1CCN(C(c2ccccc2)c2ccc(Cl)cc2)CC1 (configuration not stated),inactive,38.1 µM (active),21.4 µM (active),30.2 µM (active),inactive,–,–,–,–,–
CC(C)(C)c1ccccc1,inactive,inactive,inactive,inactive,inactive,–,–,–,–,–
CCOC(=O)C(C)C(C)=O (configuration not stated),inactive,inactive,inactive,inactive,inactive,–,–,–,–,–
Cc1cccc([N+](=O)[O-])c1C(=O)O,inactive,inactive,inactive,inactive,inactive,–,–,–,–,–
CCC[C@H](N[C@@H](C)C(=O)N1[C@H](C(=O)O)C[C@@H]2CCCC[C@@H]21)C(=O)OCC,inactive,inactive,inactive,inactive,inactive,–,–,–,–,–
CCCCCCCCCCCC[N+](C)(C)C,24.5 µM (active) and 17.4 µM (active) and 38.9 µM (active),861 nM (active) and 243 nM (active) and 217 nM (active),432 nM (active) and 137 nM (active) and 217 nM (active),543 nM (active) and 217 nM (active),48.9 µM (active) and 49 µM (active) and 38.9 µM (active),–,–,–,–,–
CC1=C(C=O)C(C)(C)CC=C1,inactive,inactive,inactive,inactive,inactive,–,–,–,–,–
CCN(CC)c1ccc2c(C)cc(=O)oc2c1,inactive,30.9 µM (active) and inactive,69.1 µM (active),61.6 µM (active),inactive,–,–,–,–,–
CC(C)(c1ccccc1)c1ccc(Nc2ccc(C(C)(C)c3ccccc3)cc2)cc1,inactive,inactive and 54.5 µM (active),inactive and 54.5 µM (active),inactive and 61.1 µM (active),inactive,–,–,–,–,–
Cc1cccc(O)c1C,inactive,inactive,inactive,inactive,inactive,–,–,–,–,–
O=C1OC2(c3ccc(O)cc3Oc3cc(O)ccc32)c2ccccc21,inactive,inactive,inactive,inactive,inactive,–,–,–,–,–
NC(N)=Nc1nc(CSCC/C(N)=N/S(N)(=O)=O)cs1,inactive,inactive,inactive,inactive,inactive,–,–,–,–,–
Cc1cc(Cc2cc(C)cc(C(C)(C)C)c2O)c(O)c(C(C)(C)C)c1,12.4 µM (active) and 13.8 µM (active),15.4 µM (active) and 17.2 µM (active),13.8 µM (active) and 19.3 µM (active),9.74 µM (active) and 15.4 µM (active),22 µM (active),–,–,–,–,–
CCC(C)(C)C(=O)O[C@H]1C[C@@H](C)C=C2C=C[C@H](C)[C@H](CC[C@@H]3C[C@@H](O)CC(=O)O3)[C@H]21,inactive,2.17 µM (active),0.154 µM (active),1.09 µM (active),inactive,–,–,–,–,–
CN1C(=O)c2ccc([N+](=O)[O-])cc2C1=O,inactive,inactive,inactive,inactive,inactive,inactive,inactive,inactive,inactive,inactive

SMILES,Potency [1],Potency [2],Potency [3],Potency [4],Potency [5],Potency [6],Potency [7],outcome [8],Potency [9],Potency [10]
CCN1CCCC1CNC(=O)c1cc(S(=O)(=O)CC)c(N)cc1OC (configuration not stated),inactive,inactive,inactive,inactive,inactive,–,–,–,–,–
CN(C)c1ccc(C(=C2C=CC(=[N+](C)C)C=C2)c2ccccc2)cc1,195 nM (active),1.06 µM (active) and 13.7 nM (active),1.19 µM (active) and 7.7 nM (active),1.5 µM (active) and 10.9 nM (active),0.155 µM (active),–,–,–,–,–
CCOc1ccccc1C(N)=O,inactive,inactive,inactive,inactive,inactive,inactive,inactive,inactive,inactive,inactive
CC(N)=O,inactive,inactive,inactive,inactive,inactive,–,–,–,–,–
CC1COC(=O)O1 (configuration not stated),inactive,inactive,inactive,inactive,inactive,inactive,inactive,inactive,inactive,inactive
O=C1CC2(CCCC2)CC(=O)N1CCCCN1CCN(c2ncccn2)CC1,inactive,21.1 µM (active) and 13.7 µM (active),7.7 µM (active),21.1 µM (active) and 15.4 µM (active),inactive and 21.9 µM (active),–,–,–,–,–
O=Cc1ccc(Cl)cc1,inactive,inactive,inactive,inactive,inactive,inactive,19.4 µM (active),–,inactive,inactive
OCC(CO)N[C@H]1C[C@](O)(CO)[C@@H](O)[C@H](O)[C@H]1O,inactive,inactive,inactive,inactive,inactive,inactive,inactive,inactive,inactive,inactive
C=C(C)C1CC=C(C)C(OC(C)=O)C1 (configuration not stated),inactive,inactive,inactive,inactive,inactive,–,–,–,–,–
CCCOC(=O)c1cc(O)c(O)c(O)c1,inactive,13.3 µM (active) and 43.1 µM (active) and 43.3 µM (active),15 µM (active) and 27.2 µM (active) and 30.6 µM (active),13.3 µM (active) and 27.2 µM (active) and 27.3 µM (active),inactive,–,–,–,–,–
"Cc1c2oc3c(C)ccc(C(=O)N[C@@H]4C(=O)N[C@H](C(C)C)C(=O)N5CCC[C@H]5C(=O)N(C)CC(=O)N(C)[C@@H](C(C)C)C(=O)O[C@@H]4C)c3nc-2c(C(=O)N[C@@H]2C(=O)N[C@H](C(C)C)C(=O)N3CCC[C@H]3C(=O)N(C)CC(=O)N(C)[C@@H](C(C)C)C(=O)O[C@@H]2C)c(N)c1=O (I: T[dV]P[Sar][NMeV] / II: T[dV]P[Sar][NMeV]; ester I:1-I:C, II:1-II:C; linker I:N-II:N via Actinocin(9to1))",239 nM (active) and 9.5 nM (active),6.7 nM (active) and 1.1 nM (active),7.5 nM (active) and 0.7 nM (active),0.0024 µM (active),inactive,23.9 nM (active) and 1 nM (active),inactive,inactive,15 nM (active) and 4.2 nM (active),–
Oc1c(Cl)cc(Cl)c(Cl)c1Cc1c(O)c(Cl)cc(Cl)c1Cl,1.69 µM (active) and 21.8 µM (active) and 19.5 µM (active),5.96 µM (active) and 3.05 µM (active) and 4.33 µM (active),5.96 µM (active) and 3.05 µM (active) and 3.86 µM (active),8.41 µM (active) and 3.05 µM (active) and 3.86 µM (active),9.52 µM (active) and 1.54 µM (active) and 1.74 µM (active),10.7 µM (active) and 1.74 µM (active),–,inactive,13.3 µM (active) and 2.16 µM (active) and 5.45 µM (active),13.3 µM (active) and 17.2 µM (active) and 19.3 µM (active)
Clc1ccc2c(c1)C(N1CCNCC1)=Nc1ccccc1O2,inactive,26.6 µM (active) and 7.7 µM (active),29.8 µM (active) and 9.69 µM (active),26.6 µM (active) and 10.9 µM (active),inactive,–,–,–,–,–
CC(C)CCOCc1ccccc1,inactive,inactive,inactive,inactive,inactive,inactive,inactive,inactive,inactive,inactive
CC(C(O)c1ccc(O)cc1)N1CCC(Cc2ccccc2)CC1 (configuration not stated),inactive,2.11 µM (active),0.335 µM (active),0.668 µM (active),inactive,–,–,–,–,–
CCN(CC)C(=S)SSC(=S)N(CC)CC,inactive,106 nM (active) and 96.9 nM (active) and 19.8 nM (active),119 nM (active) and 96.9 nM (active) and 38.4 nM (active),106 nM (active) and 96.9 nM (active) and 68.6 nM (active),425 nM (active) and 138 nM (active) and 100 nM (active),123 nM (active),inactive,inactive,266 nM (active) and 217 nM (active) and 140 nM (active),–
COc1nc(C)nc(Cl)c1NC1=NCCN1,inactive,inactive,inactive,inactive,inactive,–,–,–,–,inactive
O=C(O)c1cc(Cl)cc(Cl)c1,inactive,inactive,inactive,inactive,inactive,–,–,–,–,inactive
COC(c1ccccc1)(c1ccccc1)[C@H](Oc1nc(C)cc(C)n1)C(=O)O,inactive,inactive,inactive,inactive,inactive,–,–,–,–,inactive
CC(=O)OCCOCCOCCOC(C)=O,inactive,inactive,inactive,inactive,inactive,–,–,–,–,inactive
